Structures are written as SMILES. Activity calls are given as the source filed them. The calls were made as follows: active = hit-call score of the fitted dose curve at least 0.9, where 1 is the maximum; inactive = score below 0.9.

For orientation: AC50 means the midpoint of the concentration-response curve, whichever way the signal moves.

A short description of experiment [1]: ATG_GRE_CIS: Attagene CIS-FACTORIAL HepG2 Assay for human Glucocorticoid Response Elements (GRE) (AID 2282947). The conditions noted are these: HepG2 GRE cis-reporter, Attagene multiplex mRNA; actives raise or lower the signal. Summed up: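 Assay uses human hepatoma HepG2 cells transfected with cis-promoter reporter units, exposed 24 h. mRNA from reporters detected by RT-PCR plus capillary electrophoresis; DMSO serves as negative control and baseline.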

Experiment [2] is described as follows: ATG_ISRE_CIS: Attagene CIS-FACTORIAL HepG2 Assay for human Interferon Regulatory Factor 1 (IRF1) binding to an Interferon-Stimulated Response Element (ISRE) (AID 2282948). To be noted: HepG2 ISRE cis-reporter (Attagene), mRNA transcription readout; actives raise or lower the signal. The gist of the method:
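Transiently transfected HepG2 cells carrying cis-element reporter units, dosed 24 hours. Reporter mRNA quantified by RT-PCR, fluorescent primer extension, HpaI digestion and capillary electrophoresis. Bidirectional fitting relative to DMSO.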

Experiment [3] can be described thus: ATG_M_32_CIS: Attagene CIS-FACTORIAL HepG2 Assay for M32 Transcription Factor (Internal Marker) (AID 2282949).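 Also: background control marker of the multiplexed CIS panel rather than a real target.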 The conditions noted are these: HepG2 Attagene cis-factorial M32 reporter, mRNA; actives raise or lower the signal. The gist of the method: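 Internal background marker read-out: RT-PCR/capillary electrophoresis fluorescence of reporter transcripts from transiently transfected HepG2 cells after 24 h chemical exposure. Activity fitted bidirectionally relative to DMSO negative control.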

Experiment [4] in a line: ATG_M_06_CIS: Attagene CIS-FACTORIAL HepG2 Assay for M06 Transcription Factor (Internal Marker) (AID 2282950). To be noted: HepG2 Attagene CIS-FACTORIAL M06 internal marker reporter; actives raise or lower the signal. The gist of the method: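 HepG2 liver cells, 24 h exposure. Reporter transcripts from transfected cis-element constructs quantified by RT-PCR/capillary electrophoresis fluorescence. Bidirectional curve fit against DMSO.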

For experiment [5], the target named is Hypoxia-inducible factor 1-alpha (Homo sapiens) (UniProt Q16665). The experiment can be described thus: ATG_HIF1a_CIS: Attagene CIS-FACTORIAL HepG2 Assay for human Hypoxia Inducible Factor 1 (HIF1A) (AID 2282951). To be noted: HepG2 Attagene cis-factorial HIF1a reporter transcription; actives raise or lower the signal. Summed up:
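Transient MRTU transfection of human HepG2 liver cells, 24 h compound treatment, then total RNA isolation, oligo(dT) reverse transcription, PCR amplification, fluorescent labelling and capillary electrophoresis of reporter fragments. Gain or loss relative to DMSO.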

Experiment [6] concerns the target Hepatocyte nuclear factor 6 (Homo sapiens) (UniProt Q9UBC0). The experiment can be described thus: ATG_HNF6_CIS: Attagene CIS-FACTORIAL HepG2 Assay for human Hepatocyte Nuclear Factor 6 (HNF6) (AID 2282952). The conditions noted are these: HepG2 Attagene cis-factorial HNF6 reporter transcription; actives raise or lower the signal. The gist of the method:
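HepG2 cells transiently transfected with cis-element-driven multiplexed reporter units measuring endogenous transcription factor activity. After 24 h exposure, reporter mRNA quantified by RT-PCR, FAM-labelled fragments and capillary electrophoresis; bidirectional fitting versus DMSO.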

Experiment [7] in a line: ATG_MRE_CIS: Attagene CIS-FACTORIAL HepG2 Assay for human Metal Responsive Element (MRE) (AID 2282954). To be noted: HepG2 MRE cis-reporter transcription, Attagene multiplex; actives raise or lower the signal. The gist of the method: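 After a 24 h chemical exposure, transiently transfected HepG2 cells yield RNA whose reporter sequences are amplified, FAM-labelled and sized by capillary electrophoresis. Curves are fitted bidirectionally relative to DMSO.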

A short description of experiment [8]: ATG_PBREM_CIS: Attagene CIS-FACTORIAL HepG2 Assay for human Phenobarbital-responsive Enhancer Module (PBREM) (AID 2282955). The conditions noted are these: HepG2 PBREM cis-reporter, Attagene multiplexed transcription; actives raise or lower the signal. The gist of the method: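 Endogenous transcription factors in human liver HepG2 cells drive a PBREM cis-element reporter, whose transcript level after 24 h treatment is quantified by RT-PCR with capillary electrophoresis; activity fitted in both directions against DMSO.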

Experiment [9] concerns the target Paired box protein Pax-6 (Homo sapiens) (UniProt P26367). The experiment can be described thus: ATG_Pax6_CIS: Attagene CIS-FACTORIAL HepG2 Assay for human Paired Box 6 (PAX6) (AID 2282956). The conditions noted are these: HepG2 CIS-FACTORIAL PAX6 reporter transcription, RNA readout; actives raise or lower the signal. The gist of the method: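 HepG2 cells transiently transfected with cis-promoter-driven multiplexed reporter units sensing endogenous transcription factor activity; 24 h chemical exposure. Reporter mRNA quantified by RT-PCR, 6-FAM labelling, HpaI digestion and capillary electrophoresis; bidirectional fit versus DMSO baseline.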

Experiment [10] can be described thus: ATG_PXRE_CIS: Attagene CIS-FACTORIAL HepG2 Assay for human Pregnane X Receptor Element (PXRE) (AID 2282957). To be noted: HepG2 Attagene CIS-FACTORIAL PXRE reporter, mRNA; actives raise or lower the signal. Summed up:
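HepG2 cells transiently transfected with cis-element-driven multiplexed reporter units; after 24 h chemical exposure, reporter mRNA measured by RT-PCR, 6-FAM labelling, HpaI digestion and capillary electrophoresis. Bidirectional fitting relative to DMSO.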

Experiment [11] is described as follows: ATG_PPRE_CIS: Attagene CIS-FACTORIAL HepG2 Assay for human Peroxisome Proliferator-activated Response Element (PPRE) (AID 2282958). The conditions noted are these: HepG2 PPRE cis-element reporter, Attagene transcription factor profiling; actives raise or lower the signal. The gist of the method: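 HepG2, transient MRTU transfection (cis promoter elements, endogenous TFs). 24 h dosing. RNA → oligo(dT) RT → PCR → 6-FAM primer extension → HpaI digest → CE. Bidirectional fit vs DMSO.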

Experiment [12] in a line: ATG_RORE_CIS: Attagene CIS-FACTORIAL HepG2 Assay for human RAR-related Orphan Receptor Element (RORE) (AID 2282959). The conditions noted are these: HepG2 Attagene cis-factorial RORE reporter, mRNA; actives raise or lower the signal. Summed up: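 Transient MRTU transfection of human HepG2 liver cells (FuGene 6); 24 h compound exposure; TriZol RNA, oligo(dT) RT, PCR, FAM labeling, HpaI cut, CE fragment analysis. DMSO = negative control/baseline.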

Experiment [13] in a line: ATG_Sox_CIS: Attagene CIS-FACTORIAL HepG2 Assay for human SRY-box transcription factor (SOX) (AID 2282960). To be noted: HepG2 Attagene cis-factorial SOX reporter, mRNA; actives raise or lower the signal. The gist of the method:
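Endogenous factor activity in human liver HepG2 cells carrying transfected cis-regulated reporter units. RNA taken 24 h post-dose, reverse-transcribed, PCR-amplified and sized by capillary electrophoresis. Gain or loss of signal fitted relative to DMSO.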

Experiment [14] concerns the target Transcription factor Sp1 (Homo sapiens) (UniProt P08047). The experiment can be described thus: ATG_Sp1_CIS: Attagene CIS-FACTORIAL HepG2 Assay for human Specificity Protein 1 (Sp1) (AID 2282961). To be noted: HepG2 Sp1 cis-reporter transcription, actives raise or lower the signal. The gist of the method:
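Transient MRTU-transfected HepG2, 24 h compound exposure. Total RNA → oligo(dT) RT → PCR of reporter → 6-FAM primer extension → HpaI digest → CE. Endpoint fitted both directions vs DMSO.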

The nature of experiment [15]: ATG_SREBP_CIS: Attagene CIS-FACTORIAL HepG2 Assay for human Sterol Regulatory Element Binding (SREBP) (AID 2282962). To be noted: HepG2 Attagene cis-factorial SREBP reporter, mRNA; actives raise or lower the signal. The gist of the method:
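HepG2 cells transiently transfected with multiplexed cis-promoter reporter units sensing endogenous transcription factors; reporter mRNA measured 24 h after dosing by RT-PCR, 6-FAM labeling, HpaI digestion and capillary electrophoresis. Bidirectional fit versus DMSO.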

Experiment [16] has as its target Signal transducer and activator of transcription 3 (Homo sapiens) (UniProt P40763). The experiment can be described thus: ATG_STAT3_CIS: Attagene CIS-FACTORIAL HepG2 Assay for human Signal Transducer and Activator of Transcription 3 (STAT3) (AID 2282963). The conditions noted are these: HepG2, Attagene cis-factorial STAT3 reporter transcription; actives raise or lower the signal. Summed up: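 After a 24 h compound incubation, total RNA from MRTU-transfected HepG2 cells was converted to cDNA and reporter sequences PCR-amplified, labelled and profiled by capillary electrophoresis. Gain and loss of signal were referenced to DMSO.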

Experiment [17] in a line: ATG_TA_CIS: Attagene CIS-FACTORIAL HepG2 Assay for human TA Basal Promoter (AID 2282964). The conditions noted are these: HepG2 Attagene CIS-factorial TA basal promoter reporter; actives raise or lower the signal. Summed up: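 Fluorescence from labelled RT-PCR reporter fragments, separated by capillary electrophoresis, gives the signal. Cells: HepG2 transiently carrying multiple reporter units, 24 h chemical dosing. Gain or loss relative to DMSO.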

The target in experiment [18] is Heat shock factor protein 1 (Homo sapiens) (UniProt Q00613). The experiment can be described thus: ATG_HSE_CIS: Attagene CIS-FACTORIAL HepG2 Assay for human Heat Shock Transcription Factor 1 (HSE) (AID 2282953). To be noted: HepG2 HSE cis-reporter, Attagene RNA transcription; actives raise or lower the signal. The gist of the method: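 Endogenous transcription factor activity captured via cis-promoter reporter units transfected into HepG2; treatment lasted 24 h. Fluorescence intensity of reporter fragments analysed with bidirectional curve fitting, DMSO baseline.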
Chain of Heat shock factor protein 1 (Homo sapiens) (Q00613 whole entry, looked up, the tested form may be a part): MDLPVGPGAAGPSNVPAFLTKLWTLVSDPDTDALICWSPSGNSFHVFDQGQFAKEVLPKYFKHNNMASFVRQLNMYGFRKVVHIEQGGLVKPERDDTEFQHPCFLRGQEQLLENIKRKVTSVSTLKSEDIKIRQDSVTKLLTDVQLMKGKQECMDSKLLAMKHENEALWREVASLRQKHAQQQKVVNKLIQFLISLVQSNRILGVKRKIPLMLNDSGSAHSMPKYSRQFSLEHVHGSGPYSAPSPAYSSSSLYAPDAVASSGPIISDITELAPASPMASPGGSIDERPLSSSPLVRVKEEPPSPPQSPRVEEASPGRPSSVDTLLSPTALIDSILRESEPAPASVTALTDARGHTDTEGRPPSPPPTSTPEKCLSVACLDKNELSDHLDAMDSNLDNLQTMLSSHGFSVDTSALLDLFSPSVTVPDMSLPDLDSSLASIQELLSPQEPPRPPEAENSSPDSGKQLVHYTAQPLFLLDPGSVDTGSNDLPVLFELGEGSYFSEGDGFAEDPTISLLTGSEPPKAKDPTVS

Experiment [19] can be described thus: ATG_TCF_b_cat_CIS: Attagene CIS-FACTORIAL HepG2 Assay for human T-Cell-Factor with beta-catenin (TCF/b-cat) (AID 2282965). The conditions noted are these: HepG2 TCF/beta-catenin cis-reporter transcription, actives raise or lower the signal. The gist of the method:
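Endogenous transcription factor activity is captured through cis-promoter reporter constructs transiently introduced into human HepG2 liver cells. Induced reporter mRNA is measured after 24 h and fitted bidirectionally relative to DMSO.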

Chain of Signal transducer and activator of transcription 3 (Homo sapiens) (P40763 whole entry, looked up): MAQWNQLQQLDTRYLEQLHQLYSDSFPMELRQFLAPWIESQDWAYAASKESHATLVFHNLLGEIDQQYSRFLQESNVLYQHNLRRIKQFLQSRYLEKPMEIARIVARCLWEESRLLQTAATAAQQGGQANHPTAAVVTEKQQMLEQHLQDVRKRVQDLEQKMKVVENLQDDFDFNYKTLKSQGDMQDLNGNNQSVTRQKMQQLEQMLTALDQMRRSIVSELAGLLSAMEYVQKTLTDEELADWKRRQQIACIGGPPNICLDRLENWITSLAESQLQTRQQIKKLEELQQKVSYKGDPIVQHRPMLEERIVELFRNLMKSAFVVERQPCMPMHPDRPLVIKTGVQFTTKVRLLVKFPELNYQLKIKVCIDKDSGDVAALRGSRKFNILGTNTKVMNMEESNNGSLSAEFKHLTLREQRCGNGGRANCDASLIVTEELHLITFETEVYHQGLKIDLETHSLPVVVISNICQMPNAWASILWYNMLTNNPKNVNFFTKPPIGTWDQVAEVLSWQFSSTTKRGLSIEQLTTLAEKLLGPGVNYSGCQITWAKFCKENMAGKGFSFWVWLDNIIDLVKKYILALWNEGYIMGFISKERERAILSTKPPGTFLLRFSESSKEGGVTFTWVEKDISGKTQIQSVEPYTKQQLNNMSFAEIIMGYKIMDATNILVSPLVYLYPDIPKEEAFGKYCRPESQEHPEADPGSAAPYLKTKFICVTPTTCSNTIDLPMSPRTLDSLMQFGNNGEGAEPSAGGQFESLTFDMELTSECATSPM
Chain of Transcription factor Sp1 (Homo sapiens) (P08047 whole entry, looked up): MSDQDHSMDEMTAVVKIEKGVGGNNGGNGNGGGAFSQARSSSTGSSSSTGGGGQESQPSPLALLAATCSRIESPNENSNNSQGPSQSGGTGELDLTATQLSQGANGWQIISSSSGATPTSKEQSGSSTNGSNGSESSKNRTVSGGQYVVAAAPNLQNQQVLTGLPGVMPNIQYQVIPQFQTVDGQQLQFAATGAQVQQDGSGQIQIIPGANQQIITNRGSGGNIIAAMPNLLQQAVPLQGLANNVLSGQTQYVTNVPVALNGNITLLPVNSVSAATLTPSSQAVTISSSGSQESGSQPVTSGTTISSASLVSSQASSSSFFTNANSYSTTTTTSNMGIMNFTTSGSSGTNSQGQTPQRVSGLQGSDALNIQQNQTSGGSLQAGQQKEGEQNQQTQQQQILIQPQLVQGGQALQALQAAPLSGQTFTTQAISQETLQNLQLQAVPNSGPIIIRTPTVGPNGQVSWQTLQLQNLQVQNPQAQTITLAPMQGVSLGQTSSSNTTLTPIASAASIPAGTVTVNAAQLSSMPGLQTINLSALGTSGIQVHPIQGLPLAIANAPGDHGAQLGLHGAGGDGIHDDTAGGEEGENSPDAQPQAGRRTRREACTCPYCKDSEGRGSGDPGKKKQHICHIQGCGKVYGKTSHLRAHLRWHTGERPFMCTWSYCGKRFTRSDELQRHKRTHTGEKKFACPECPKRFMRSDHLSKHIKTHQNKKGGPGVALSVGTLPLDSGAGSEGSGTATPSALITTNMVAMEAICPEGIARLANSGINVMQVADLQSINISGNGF
Chain of Hepatocyte nuclear factor 6 (Homo sapiens) (Q9UBC0 whole entry, looked up, the tested form may be a part): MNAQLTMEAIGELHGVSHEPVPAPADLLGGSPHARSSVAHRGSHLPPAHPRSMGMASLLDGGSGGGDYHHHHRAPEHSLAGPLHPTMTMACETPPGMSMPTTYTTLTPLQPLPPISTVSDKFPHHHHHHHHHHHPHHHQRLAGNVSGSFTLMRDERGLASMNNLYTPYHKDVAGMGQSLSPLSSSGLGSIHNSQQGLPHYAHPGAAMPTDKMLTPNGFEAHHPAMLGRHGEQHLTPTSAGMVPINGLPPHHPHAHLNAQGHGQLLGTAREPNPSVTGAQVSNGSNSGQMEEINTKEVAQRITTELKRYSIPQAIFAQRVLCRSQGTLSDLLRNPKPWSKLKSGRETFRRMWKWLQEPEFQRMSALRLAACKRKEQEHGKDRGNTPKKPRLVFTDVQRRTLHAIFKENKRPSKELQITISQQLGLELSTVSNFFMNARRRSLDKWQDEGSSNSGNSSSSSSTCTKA
Chain of Paired box protein Pax-6 (Homo sapiens) (P26367 whole entry, looked up): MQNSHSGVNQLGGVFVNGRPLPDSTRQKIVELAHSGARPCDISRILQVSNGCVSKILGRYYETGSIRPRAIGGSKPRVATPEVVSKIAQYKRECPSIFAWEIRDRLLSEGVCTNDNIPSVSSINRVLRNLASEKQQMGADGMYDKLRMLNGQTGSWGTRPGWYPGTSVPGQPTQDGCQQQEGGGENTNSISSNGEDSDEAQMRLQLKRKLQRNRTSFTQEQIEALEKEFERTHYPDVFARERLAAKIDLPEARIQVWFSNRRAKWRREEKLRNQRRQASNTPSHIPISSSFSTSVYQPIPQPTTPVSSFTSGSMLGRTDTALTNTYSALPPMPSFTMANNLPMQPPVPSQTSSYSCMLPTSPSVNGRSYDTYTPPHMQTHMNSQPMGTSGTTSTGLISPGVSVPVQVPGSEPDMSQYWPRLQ
Chain of Hypoxia-inducible factor 1-alpha (Homo sapiens) (Q16665 whole entry, looked up, the tested form may be a part): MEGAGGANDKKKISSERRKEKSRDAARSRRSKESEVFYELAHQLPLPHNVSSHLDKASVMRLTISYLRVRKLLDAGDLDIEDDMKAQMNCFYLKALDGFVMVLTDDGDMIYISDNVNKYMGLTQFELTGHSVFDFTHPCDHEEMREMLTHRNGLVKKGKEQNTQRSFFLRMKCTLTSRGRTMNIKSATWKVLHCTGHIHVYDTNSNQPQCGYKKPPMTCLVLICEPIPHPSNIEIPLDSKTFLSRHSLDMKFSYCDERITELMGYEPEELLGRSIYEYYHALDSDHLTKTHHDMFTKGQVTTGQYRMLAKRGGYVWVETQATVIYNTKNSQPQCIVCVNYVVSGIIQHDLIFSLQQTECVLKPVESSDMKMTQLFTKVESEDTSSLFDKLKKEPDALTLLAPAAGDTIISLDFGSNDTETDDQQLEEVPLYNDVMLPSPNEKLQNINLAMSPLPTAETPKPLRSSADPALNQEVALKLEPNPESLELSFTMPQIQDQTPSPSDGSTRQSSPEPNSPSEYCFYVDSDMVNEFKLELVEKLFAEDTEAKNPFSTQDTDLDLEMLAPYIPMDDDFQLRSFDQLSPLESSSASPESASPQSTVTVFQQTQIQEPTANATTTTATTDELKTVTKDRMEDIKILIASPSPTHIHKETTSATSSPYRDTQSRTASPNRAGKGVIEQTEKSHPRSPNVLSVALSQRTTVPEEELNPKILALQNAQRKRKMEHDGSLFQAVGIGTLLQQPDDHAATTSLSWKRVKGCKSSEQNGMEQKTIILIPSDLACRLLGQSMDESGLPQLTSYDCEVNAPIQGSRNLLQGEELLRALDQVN

Turning to `CCOCCOCCOCC`, the compound was classed as inactive in experiment [1], in [2], in experiment [3], in [4], in experiment [5] and in experiment [6]. In addition, the outcome in experiment [7], in experiment [8], in experiment [9], in experiment [10], in [11] and in [12] was inactive. Moreover, the call in [13], in experiment [14], in experiment [15], in [16] and in experiment [17] was inactive.

Consider `C=C(C)[C@@H]1CC=C(C)C(=O)C1`, for which the result in [1], in experiment [2], in experiment [3], in experiment [4], in experiment [5] and in experiment [6] was inactive. Further, the compound was classed as inactive in experiment [18], in [7], in experiment [9], in [12], in experiment [13] and in experiment [14]. Further, the call in experiment [15], in experiment [16], in [17] and in experiment [19] was inactive. The AC50 in [10] was 25.5 µM (active).

For the compound `COc1ccc(N=Nc2cc(C)c(N=Nc3ccc(S(=O)(=O)O)cc3)cc2OC)cc1`, the result in [1], in [2], in [3], in [4], in experiment [6] and in experiment [7] was inactive. Moreover, the result in experiment [8], in experiment [11], in experiment [13], in experiment [17] and in experiment [19] was inactive. Besides, the AC50 in experiment [18] is 100 µM (active); in experiment [10] it was 23.1 µM (active); in [12], 8.45 µM (active); in experiment [14], 175 µM (active); in experiment [15], 162 µM (active); in [16], 162 µM (active).

In the case of `COCCOCCOCCO`, the outcome in experiment [1], in [2], in experiment [3], in experiment [4], in [5] and in experiment [6] was inactive. Also, the outcome in experiment [7], in experiment [8], in experiment [9], in experiment [12], in experiment [13] and in experiment [14] was inactive. Further, the call in experiment [15], in experiment [16], in experiment [17] and in experiment [19] was inactive. The AC50 in [10] is 33.4 µM (active).

In the case of `CC(C)(C)CC(C)(C)c1ccc(OCCOCC[N+](C)(C)Cc2ccccc2)cc1`, the outcome in [1], in experiment [2], in experiment [3], in experiment [4], in experiment [5] and in experiment [6] was inactive. The outcome in experiment [18], in experiment [9], in experiment [11], in experiment [13], in [14] and in [16] was inactive. In addition, the outcome in [17] was inactive. For the same compound, the results for the half-maximal activity concentration (AC50) in [7] and in experiment [19] were 8.35 µM (active) and 12 µM (active), respectively.

As for `[O-]n1ccccc1=S.[O-]n1ccccc1=S.[Zn+2]`, the compound was called inactive in experiment [1], in experiment [3], in experiment [4], in [5], in experiment [6] and in experiment [9]. The call in experiment [10], in experiment [11], in experiment [13], in experiment [14], in [15] and in experiment [16] was inactive. In addition, the result in experiment [17] and in experiment [19] was inactive. Also, the AC50 was 1.07 µM (active) in experiment [2] and 0.923 µM (active) in [7].

On to `Cc1ccc(N)c(S(=O)(=O)O)c1`, for which the compound was classed as inactive in [1], in experiment [2], in experiment [3], in [4], in [5] and in experiment [6]. The call in experiment [18], in experiment [7], in experiment [9], in [10], in [11] and in experiment [12] was inactive. The outcome in experiment [13], in experiment [14], in experiment [15], in [16], in [17] and in experiment [19] was inactive.

For the origin of these results see PubChem BioAssay (EPA / NIEHS).
